# Most compounds without a hit are left out; they make up all but 3.8% or so of the library.
# ADAM10 inh: inhibits human ADAM10. inhibition, % at 7 µM. AID 720582. actives 0.62% (n = 370,000). recombinant ADAM10, EDANS/DABCYL FRET peptide cleavage, 3 h. O14672;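 active = inhibition above a per-campaign cutoff equal to the mean of compounds falling between control-based bounds plus 3 SD, cut at about 20% in these data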;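 also: 0% = DMSO wells while the 100% control is not disclosed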
# rRNA inh HTS: inhibits bacterial ribosomal RNA function over humanized ribosomes; E. coli WT GFP vs humanized-ribosome RFP mutants, fluorescence, 24 h; stronger effect = lower value; DMSO median 0, no signal -100; GFP signal change (wild-type ribosome), % (test concentration not listed); actives 1.6% (n = 350,000); AID 720706;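 active = significant combined selectivity score with lowered wild-type GFP, culture density cut under 30%, mutant RFP and density less affected; inactive = any of these conditions unmet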
# FGF22 binding: binders of recombinant human FGF22 by thermal shift; Q9HCT0; SYPRO orange fluorescence; percent of sucrose octasulfate shift, DMSO zero; activity (Tm shift, normalised), % at 9.99 µM; actives 1.5% (n = 340,000);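 active = mean Tm shift, scaled 0 neutral to 100 positive control, at about 1.3% or above, every replicate too, limit read from the data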
# Target sequence (Q9HCT0 whole entry, looked up): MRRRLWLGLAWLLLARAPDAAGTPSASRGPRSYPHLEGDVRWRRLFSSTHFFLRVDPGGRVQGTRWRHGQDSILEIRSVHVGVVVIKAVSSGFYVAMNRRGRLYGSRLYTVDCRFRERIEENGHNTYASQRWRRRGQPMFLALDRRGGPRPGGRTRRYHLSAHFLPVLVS
# ADAM17 inh: ADAM17 inhibition, QFRET primary screen; P78536; recombinant ADAM17, EDANS/DABCYL FRET peptide cleavage; inhibition, % at 6.95 µM; actives 0.83% (n = 370,000); AID 720648;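 active = inhibition above the mean of compounds lying between control limits plus 3 SD, set per campaign, cut at about 8.5% in these data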;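 also: 0% = DMSO-only wells as the low control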
# KLK7 zymogen act: activates the human kallikrein-7 zymogen. P49862. purified proKLK7, EDANS-DABCYL substrate fluorescence; 100% is mature enzyme control, 0% vehicle. activation, % at 7 µM. actives 0.9% (n = 370,000). AID 652039;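 active = activation above the mean of all tested compounds plus 3 SD, computed per campaign excluding outliers beyond control limits, cut at about 13% in these data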
# Target sequence (P49862 whole entry, looked up): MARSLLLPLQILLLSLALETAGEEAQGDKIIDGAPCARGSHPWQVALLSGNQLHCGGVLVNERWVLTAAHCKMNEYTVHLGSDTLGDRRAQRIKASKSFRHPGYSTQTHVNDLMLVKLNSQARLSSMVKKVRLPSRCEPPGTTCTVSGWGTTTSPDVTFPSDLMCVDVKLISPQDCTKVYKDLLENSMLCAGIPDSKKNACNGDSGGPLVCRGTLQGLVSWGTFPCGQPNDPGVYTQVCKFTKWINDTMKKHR
# ADAM10 confirm: confirmation of inhibitors of human ADAM10; actives 1% (n = 2,100); AID 743208; ADAM10 QFRET peptide cleavage, EDANS fluorescence; shares compounds with ADAM10 inh; inhibition, % at 6.95 µM;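 active = inhibition above about 20% chosen separately for each screening run, limit read from the data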;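 also: 0% = DMSO wells and 100% = marimastat wells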
# ADAM17 counter: counter-screen for ADAM10 exosite inhibitors: inhibitors of human ADAM17. shares compounds with ADAM10 inh. ADAM17 QFRET peptide cleavage, EDANS fluorescence. inhibition, % at 6.95 µM. actives 0.5% (n = 2,100);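 active = mean triplicate inhibition above the solvent-only control wells' mean plus 3 SD, cut at about 12% in these data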;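 also: 0% = DMSO wells and 100% = marimastat wells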
# ADAM10 counter: counter-screen for ADAM17 exosite inhibitors: inhibitors of human ADAM10; shares compounds with ADAM17 inh; recombinant ADAM10, EDANS/DABCYL FRET peptide cleavage, 3 h; inhibition, % at 6.95 µM; actives 47% (n = 2,900); AID 743256;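 active = mean inhibition over the triplicate runs exceeds the activity threshold set in the earlier primary screen, cut at about 20% in these data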;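 also: 0% = DMSO wells and 100% = marimastat wells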
# ADAM17 confirm: confirmation of inhibitors of human ADAM17 | shares compounds with ADAM17 inh | recombinant ADAM17, EDANS/DABCYL QFRET peptide cleavage | inhibition, % at 6.95 µM | actives 65% (n = 2,900);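 active = mean inhibition across replicates above the hit cutoff set in the primary screen, cut at about 8.5% in these data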;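 also: 0% = DMSO wells and 100% = marimastat wells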
# * = called active by the depositor; / = no result given; ! = not active in a repeat.
SMILES,ADAM10 inh,rRNA inh HTS,FGF22 binding,ADAM17 inh,KLK7 zymogen act,ADAM10 confirm,ADAM17 counter,ADAM10 counter,ADAM17 confirm
Cc1cccc(-n2cc(CN(C)Cc3nccn3C)c(-c3cccc(F)c3)n2)c1,24*,-57,0,11*,0,3,1,12,10*
CCC(C)[C@H]1CNCCN1CC1(c2ccccc2)CC1 (some centres undefined),1,6,0,5,0,/,/,/,/
O=[N+]([O-])c1cc(C(F)(F)F)ccc1NCCc1c[nH]c2ccc(O)cc12,31*,/,/,13*,0,5,1,27*,14*
O=C(CNC(=O)c1[nH]cnc1C(=O)N[C@@H](Cc1ccccc1)C(=O)OCc1ccccc1)OCc1ccccc1,22*,10,0,8.8*,0,8,3,25*,15*
C[C@H](CO)N1C[C@H](C)[C@@H](CN(C)S(=O)(=O)c2ccc(Cl)cc2)Oc2ccc(NC(=O)CCN3CCOCC3)cc2CC1=O,/,1,0,/,/,/,/,/,/
Cc1onc(-c2c(F)cccc2Cl)c1C(=O)Nc1cc(S(=O)(=O)N2CCCCC2)ccc1O,27*,-55,0,12*,0,3,1,40*,18*
CC(C)c1ccc(NC(=S)Nc2ccc3[nH]c(=O)[nH]c3c2)cc1,4,-22,0,-2,0,/,/,/,/
NC(CCc1ccccc1)c1csc(NC(=O)Nc2ccccc2Oc2ccccc2)n1 (centres undefined),29*,-28,0,14*,0,7,3,23*,13*
COc1ccccc1-c1nnc(SC/C(O)=C(\C#N)c2nc3ccccc3[nH]2)n1C1CCCCC1,28*,/,0,8.7*,-1,1,0,6,5
N#Cc1cc2ccccc2nc1SCC(=O)Nc1ccc(S(=O)(=O)N2CCCC2)cc1,29*,/,/,12*,-57,6,4,-6,2
C=CCNC(=O)COC(=O)c1ccc(Cl)c(S(=O)(=O)N(Cc2ccccc2)c2ccccc2)c1,22*,-10,0,12*,0,2,2,29*,20*
CCN(Cc1ccccc1)C(=O)COC(=O)c1cnc(C)cn1,-3,7,0,-2,1,/,/,/,/
CCOc1ccc(-c2[nH]ncc2Oc2ccccc2OC)c(O)c1,21*,/,/,9.6*,0,4,2,30*,15*
O=S(=O)(/N=C(/Nc1ccc(Cl)c(S(=O)(=O)Nc2ccccc2Cl)c1)c1ccc(F)cc1)c1ccccc1,22*!,-28*!,0,12*!,0,7,2,36*,18*
Cc1cccc(C)c1NC(=O)COn1nnc2ccc(C(F)(F)F)cc21,3,1,0,-1,0,/,/,/,/
CC(=O)Nc1ccccc1,2,/,0,-6,0,/,/,/,/
O=C(CCc1nc2ccccc2s1)Nc1ccccc1,3,/,/,2,0,/,/,/,/
Cc1nn(Cc2ccccc2)c(C)c1/C=N/NC(=O)CNc1cccc(C(F)(F)F)c1,21*,-10,0,11*,0,4,1,19,10*
N#CCC(=O)Nc1nc(-c2ccc3c(c2)OCCO3)cs1,-14,17,0,-7,-1,/,/,/,/
Cc1c(C2(O)CCCCC2)[nH]c2ccccc12,-9,5,1,-5,1,/,/,/,/
OC[C@@H]1CN(Cc2ccc(-c3ccccc3)cc2)C[C@H](n2cnc3c(NCc4ccc(F)cc4)ncnc32)O1,23*,2,0,8.9*,0,6,4,29*,18*
CCOc1cccc2sc(N(CCN(CC)CC)C(=O)c3ccc(S(=O)(=O)N4CCCCC4)cc3)nc12,-3,-4,0,0,0,/,/,/,/
COc1cccc(NC(=O)C(Sc2nnc(Nc3ccccc3C)s2)c2ccccc2)c1 (centres undefined),33*,/,0,14*,0,9,3,29*,15*
O=C(Nc1ccc(Br)cc1)C1CC(c2c(F)cccc2Cl)=NO1 (centres undefined),6,-3,0,3,0,/,/,/,/
NC(=O)C1=C[C@H](C2CCCCC2)C[C@H](OCc2ccc(CO)cc2)O1,20*,/,0,8.9*,0,-2,0,-4,4
SMILES,ADAM10 inh,rRNA inh HTS,FGF22 binding,ADAM17 inh,KLK7 zymogen act,ADAM10 confirm,ADAM17 counter,ADAM10 counter,ADAM17 confirm
Cc1ccc(S(=O)(=O)N[C@@H]2CC[C@@H](CC(=O)NCCN3CCCCC3)O[C@@H]2CO)cc1,/,2,0,/,/,/,/,/,/
C[C@@H]1CN([C@H](C)CO)C(=O)Cc2cc(NC(=O)Nc3ccccc3)ccc2O[C@@H]1CN(C)S(=O)(=O)c1ccc(Cl)cc1,/,1,/,/,/,/,/,/,/
Cc1ccc(Nc2nnc(SCC(=O)Nc3cccc(S(=O)(=O)N4CCCCC4)c3)s2)cc1,27*,-14,0,11*,0,9,3,30*,17*
CCCCC[C@H](C)N1C[C@@H](COCc2ccccc2)Oc2cc(N3CC[C@H](O)C3)ccc2S1(=O)=O,21*,4,0,13*,1,11,4,30*,21*
Cc1cccc(-c2ccc([C@@H]3[C@H]4CN(C(=O)Cc5ccccn5)CC(=O)N4[C@H]3CO)cc2)c1,/,0,/,/,/,/,/,/,/
COc1cc(CNc2ncnc3c2ncn3[C@H]2CN(Cc3cccc(C(F)(F)F)c3)C[C@@H](CO)O2)cc(OC)c1OC,23*,1,0,9.7*,0,1,-1,14,10*
Cc1cccc(OCc2nc(C#N)c(N3CC(C)CC(C)C3)o2)c1 (centres undefined),-1,-9,0,1,0,/,/,/,/
CC(=O)Nc1ccc(NC(=O)c2cc(=O)c3cc(C)c(C)cc3o2)cc1,3,12,0,-2,0,/,/,/,/
